High-throughput results: PubChem BioAssay, The Scripps Research Institute Molecular Screening Center
M1 antag – human M1 muscarinic receptor antagonists, primary screen, CHO-K1 cells, Fluo-8 calcium fluorescence, 1536-well | CHO-K1 hM1, ACh EC80 antagonist | inhibition, % at 3 µM | hit rate 1.3% among 360,000 | AID 588852, 2011;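 active = percent inhibition above its own plate's cutoff, namely the mean of that plate's compound wells plus 3 SD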;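 note: peak over basal fluorescence ratio during 140 s after agonist addition; 0% = ACh EC80 plus DMSO and 100% = DMSO alone without agonist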
Target sequence (P11229 whole entry, looked up): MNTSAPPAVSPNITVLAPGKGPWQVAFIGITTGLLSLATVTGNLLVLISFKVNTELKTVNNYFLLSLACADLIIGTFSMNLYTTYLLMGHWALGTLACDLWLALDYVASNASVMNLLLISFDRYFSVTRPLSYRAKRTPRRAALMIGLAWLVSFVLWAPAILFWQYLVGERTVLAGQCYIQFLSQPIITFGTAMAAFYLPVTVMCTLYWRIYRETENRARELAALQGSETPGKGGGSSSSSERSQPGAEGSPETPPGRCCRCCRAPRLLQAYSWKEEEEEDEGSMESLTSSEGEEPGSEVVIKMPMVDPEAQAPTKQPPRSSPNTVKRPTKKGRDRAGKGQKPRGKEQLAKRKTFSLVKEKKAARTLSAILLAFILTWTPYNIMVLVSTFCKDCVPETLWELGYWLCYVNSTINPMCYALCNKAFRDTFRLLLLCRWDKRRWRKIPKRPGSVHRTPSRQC
CHO-K1 Ca antag – counter-screen for M1 antagonists: effect in parental CHO-K1 cells. ATP-induced calcium, Fluo-8 fluorescence. inhibition, % at 3 µM. hit rate 0.6% among 360,000;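 active = inhibition above a per-plate cutoff, the plate's mean sample inhibition plus 3 SD, cut at about 24% in these data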;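 note: 0% = DMSO plus EC80 ATP and 100% = DMSO alone without ATP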
M1 ag parental – counter-screen for M1 agonists: effect in parental CHO-K1 cells | activation, % at 3 µM | Fluo-8 calcium fluorescence; scaled to maximal ATP response, vehicle zero | hit rate 0.48% among 360,000; in the data active = activation above about 15%;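 note: untransfected CHO-K1 host cells lacking M1 receptor as counterscreen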
CHO-K1 Ca PAM – nonselective calcium activators in parental CHO-K1 cells, primary screen, counter-screen for M1 PAM project, cell-based, Fluo-8 calcium fluorescence, full deck, 1536-well; ATP EC20; 0% at ATP EC20, 100% at ATP max; activation, % at 3 µM; hit rate 0.02% among 360,000; AID 602247, 2012;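 active = activation above the run cutoff, the mean activation of all test compounds plus 3 SD, cut at about 40% in these data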;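 note: peak over basal fluorescence ratio in a 140 s read after ATP addition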
M1 PAM – human M1 muscarinic receptor positive allosteric modulators, primary screen, CHO-K1 cells, Fluo-8 calcium fluorescence, 1536-well | activation, % at 3 µM | Muscarinic acetylcholine receptor M1 (Homo sapiens), P11229 | hit rate 0.088% among 360,000 | CHO-K1 hM1, ACh EC20; 0% = ACh EC20, 100% = maximal ACh; in the data active = activation above about 19%, passing the limit was not always enough
CHRM1 agonist – human M1 muscarinic receptor agonists, primary screen, Fluo-8 calcium fluorescence, CHO-K1 cells, HTS; Muscarinic acetylcholine receptor M1 (Homo sapiens), P11229; AID 588814, 2011; CHO-K1 hM1, agonist mode; 0% DMSO, 100% acetylcholine EC100; hit rate 0.33% among 360,000; activation, % at 3 µM;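 active = activation above the run's mean compound activation plus 3 SD, cut at about 16% in these data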;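 note: peak over basal fluorescence ratio within a 140 s kinetic read after compound addition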
Numbers without * were called inactive. A selection: hits, their analogues and other compounds. The true share with any hit is near 2.3%.

What do the screens show for `O=S(=O)(NCCCCCNS(=O)(=O)c1ccccc1)c1ccccc1`?
M1 antag: -11; CHO-K1 Ca antag: 24*; M1 ag parental: 4; CHO-K1 Ca PAM: -9; M1 PAM: -5; CHRM1 agonist: 4

How did CN(C)c1ccc(CN2CCCCCC2)cc1 do in these assays?
M1 antag: 45*; CHO-K1 Ca antag: 4; M1 ag parental: 0; CHO-K1 Ca PAM: 4; M1 PAM: -3; CHRM1 agonist: -5

How did COc1ccc(-n2nc(C(=O)NCC(=O)Nc3cc(OC)c(OC)c(OC)c3)c3ccccc3c2=O)cc1 do in these assays?
M1 antag: 27*; CHO-K1 Ca antag: 2; M1 ag parental: 6; CHO-K1 Ca PAM: -14; M1 PAM: -13; CHRM1 agonist: -2

Results for CCCCNC(=S)N(C)/N=C/c1ccc(OCC(=O)Nc2ccc(OC)cc2)c(OC)c1 ?
M1 antag: 34*; CHO-K1 Ca antag: 18; M1 ag parental: 4; CHO-K1 Ca PAM: -3; M1 PAM: -19; CHRM1 agonist: -1

Results for Cc1[nH]nc(SCC(=O)NC(C)c2ccccc2)c1[N+](=O)[O-] (centres undefined) ?
M1 antag: -7; CHO-K1 Ca antag: 25*; M1 ag parental: 1; CHO-K1 Ca PAM: -15; M1 PAM: -1; CHRM1 agonist: -5

Results for CCOC(=O)c1ccc(NC(=O)N(CC)CC)cc1 ?
M1 antag: -7; CHO-K1 Ca antag: 0; M1 ag parental: 0; CHO-K1 Ca PAM: 7; M1 PAM: 4; CHRM1 agonist: -6

Results for CC1(C)Cc2c(sc3nn[nH]c(=O)c23)CO1 ?
M1 antag: -15; CHO-K1 Ca antag: -10; M1 ag parental: 1; CHO-K1 Ca PAM: 25; M1 PAM: 5; CHRM1 agonist: -4

Results for COC(=O)C1CCN(c2ccc(Cl)nn2)CC1 ?
M1 antag: -2; CHO-K1 Ca antag: -8; M1 ag parental: 1; CHO-K1 Ca PAM: 13; M1 PAM: 6; CHRM1 agonist: -11

How did COc1cccc(N/C(N)=N/c2nc(C(F)(F)F)cc(C(F)(F)F)n2)c1 do in these assays?
M1 antag: 7; CHO-K1 Ca antag: 3; M1 ag parental: 1; CHO-K1 Ca PAM: -2; M1 PAM: -9; CHRM1 agonist: -7

What do the screens show for `COc1cc(C)ccc1OCc1cc(C(=O)NC(c2ccccn2)C(F)(F)F)no1` (centres undefined)?
M1 antag: -10; CHO-K1 Ca antag: 35*; M1 ag parental: 0; CHO-K1 Ca PAM: -12; M1 PAM: 8; CHRM1 agonist: -1

Results for Cc1sc(NC(=O)C2CCCO2)c(C(N)=O)c1C (centres undefined) ?
M1 antag: -13; CHO-K1 Ca antag: -12; M1 ag parental: 0; CHO-K1 Ca PAM: 21; M1 PAM: 12; CHRM1 agonist: -3

How did CC1CCN(CCCCOc2ccc(Br)cc2)CC1 do in these assays?
M1 antag: 31*; CHO-K1 Ca antag: -3; M1 ag parental: 1; CHO-K1 Ca PAM: -3; M1 PAM: -24; CHRM1 agonist: -10

Results for CCN1CCN(c2ncnc3scc(-c4ccc(C)c(C)c4)c23)CC1 ?
M1 antag: 85*; CHO-K1 Ca antag: -3; M1 ag parental: 0; CHO-K1 Ca PAM: -6; M1 PAM: -32; CHRM1 agonist: -11

Results for CSc1ncc(CN2CCN(CC=C(C)C)C(CCO)C2)cn1 (centres undefined) ?
M1 antag: 27*; CHO-K1 Ca antag: -1; M1 ag parental: 0; CHO-K1 Ca PAM: 12; M1 PAM: -14; CHRM1 agonist: -10

What do the screens show for `O=C(c1cccs1)N1CCN(C2CCN(Cc3ccccc3)CC2)CC1`?
M1 antag: 39*; CHO-K1 Ca antag: -2; M1 ag parental: 1; CHO-K1 Ca PAM: 16; M1 PAM: -20; CHRM1 agonist: -6

How did O=C(COC(=O)c1cc(Cl)nc(Cl)c1)Nc1ccc(Cl)c(S(=O)(=O)N2CCOCC2)c1 do in these assays?
M1 antag: 4; CHO-K1 Ca antag: -2; M1 ag parental: 0; CHO-K1 Ca PAM: -12; M1 PAM: 2; CHRM1 agonist: -6

What do the screens show for `COC(=O)c1cc(S(=O)(=O)N2CCC(c3ccccc3)C2)c[nH]1` (centres undefined)?
M1 antag: -4; CHO-K1 Ca antag: 3; M1 ag parental: 8; CHO-K1 Ca PAM: -4; M1 PAM: 3; CHRM1 agonist: 3

Results for Cc1ccc(OC(C)C(=O)Nc2ccc(S(=O)(=O)Nc3nccs3)cc2)cc1 (centres undefined) ?
M1 antag: -11; CHO-K1 Ca antag: -4; M1 ag parental: 3; CHO-K1 Ca PAM: 9; M1 PAM: 11; CHRM1 agonist: 9

Results for Cc1ccc(NC(=O)C2CCN(c3ncnc4sc(C)c(C)c34)CC2)cc1S(=O)(=O)N(C)C ?
M1 antag: 14; CHO-K1 Ca antag: 5; M1 ag parental: 7; CHO-K1 Ca PAM: 3; M1 PAM: -8; CHRM1 agonist: -2

Results for CCOC(=O)N1CCC(NCCNC(=O)c2cccc(F)c2)CC1 ?
M1 antag: 64*; CHO-K1 Ca antag: -21; M1 ag parental: 0; CHO-K1 Ca PAM: 6; M1 PAM: -33; CHRM1 agonist: 66*

How did CCN(CC#CCC1(O)c2ccccc2-c2ccccc21)CCO do in these assays?
M1 antag: -1; CHO-K1 Ca antag: -12; M1 ag parental: 2; CHO-K1 Ca PAM: 21; M1 PAM: -1; CHRM1 agonist: -7

What do the screens show for `Cc1ccc(C)c(NC(=O)C2CCCN2/C=C/C(=O)C(F)(F)F)c1` (centres undefined)?
M1 antag: 4; CHO-K1 Ca antag: 26*; M1 ag parental: 0; CHO-K1 Ca PAM: -6; M1 PAM: 0; CHRM1 agonist: -3

What do the screens show for `CCCc1nc2c3ccccc3ccn2c1Cc1ccccc1`?
M1 antag: 8; CHO-K1 Ca antag: -22; M1 ag parental: 0; CHO-K1 Ca PAM: 11; M1 PAM: -25; CHRM1 agonist: -8
